Experimental findings from PubChem BioAssay are described below.

Unmarked numbers belong to inactive results. How the calls were made is not given here.

In the assay the target is Pantothenate synthetase (Mycobacterium tuberculosis (strain ATCC 25618 / H37Rv)) (UniProt P9WIL5). Put plainly: Coupled enzyme confirmation of inhibitors against recombinant Mtb PanC (AID 375).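 Further: 0% = full reaction with vehicle and 100% = no enzyme background.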 The conditions noted are these: coupled enzyme assay; at 10 µM, stronger effect = higher value.
Pantothenate synthetase (Mycobacterium tuberculosis (strain ATCC 25618 / H37Rv)), sequence (P9WIL5 whole entry, looked up): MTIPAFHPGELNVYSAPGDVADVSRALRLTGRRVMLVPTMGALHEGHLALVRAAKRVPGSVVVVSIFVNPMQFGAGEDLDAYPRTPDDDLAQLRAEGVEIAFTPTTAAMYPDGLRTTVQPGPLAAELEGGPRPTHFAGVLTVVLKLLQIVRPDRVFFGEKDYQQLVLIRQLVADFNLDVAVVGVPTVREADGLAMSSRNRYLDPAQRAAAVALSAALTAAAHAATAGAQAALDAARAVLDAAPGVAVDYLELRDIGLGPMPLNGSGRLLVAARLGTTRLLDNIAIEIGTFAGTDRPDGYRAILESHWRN
For the compound `N#CC1=C(N)C(C#N)(C#N)[C@H](c2ccsc2)[C@H]2COCC=C12`, the inhibition is 0%.

On to `COc1ccc(N2CCN(Cc3nc4ccccc4c(=O)[nH]3)CC2)cc1`, for which the inhibition was 0%.

As for `Cc1ccc(C)c(N(CC(=O)NCc2ccco2)C(=O)CCC(=O)Nc2ccccn2)c1`, the inhibition is 0%.

Regarding `COc1ccccc1Oc1coc2c(CN3CCN(C)CC3)c(O)ccc2c1=O`, the inhibition was 0%.

Consider `CCN1C(=O)/C(=C2\C=Cc3ccccc3N2CC)OC1=S`, for which the inhibition was 11%.

As to `CCC(C)(NC(=O)CNC(C)=O)C(=O)NC1CCCCC1` (centres undefined), the inhibition is 0%.

`CC(=O)c1ccc(OC(=O)c2cccs2)cc1`: the inhibition was 0%.

As for `Cc1ccc(NC(=O)C2CCCN2S(=O)(=O)c2cccc3cccnc23)cc1F` (centres undefined), the inhibition is 0%.

Consider `O=C(NCCc1ccccc1)c1cc(-c2ccco2)on1`, for which the inhibition is 5%.

Take `O=C(CCn1c(=O)sc2ccccc21)NCc1ccc2c(c1)OCO2`: the inhibition is 0%.

For `CCSCCNC(=O)c1cc(-n2cnnc2)ccc1Cl`, the inhibition is 0%.

Take `CON(C)c1nc(Oc2ccc(=O)[nH]n2)nc(N(C)C)n1`: the inhibition was 1%.

For the compound `Cc1cnc(NC(=O)C2=C(O)c3ccccc3S(=O)(=O)N2C)s1`, the inhibition is 0%.

Take `COc1ccc(N2CCN(C(c3cccs3)c3nnnn3C3CCCC3)CC2)cc1` (centres undefined): the inhibition was 6%.

Take `CN(C)c1ccc(C=NCC2(O)CCOC(C)(C)C2)cc1` (centres undefined): the inhibition was 3%.

Take `COC(=O)c1ccccc1NC(=O)C12CCC(C)(C(=O)O1)C2(C)C` (centres undefined): the inhibition is 0%.

For `Cc1nn(Cc2ccccc2Cl)c(C)c1NC(=O)C1C2CCC(O2)C1C(=O)O` (centres undefined), the inhibition was 1%.

For `Cn1c(=O)oc2cc(S(=O)(=O)NCCC(=O)N3CCc4ccccc4C3)ccc21`, the inhibition was 0%.

With `COc1ccc(OC)c(N(CC(=O)Nc2cccnc2)S(=O)(=O)c2ccc(OC)c(OC)c2)c1`, the inhibition is 0%.

Take `CCCn1nc(CC(=O)O)c2ccccc2c1=O`: the inhibition is 0%.

With `COc1ccccc1NS(=O)(=O)c1ccc(OC)c(OC)c1`, the inhibition was 8%.

Turning to `CCOc1ccc(-c2cc(C(=O)N3CCN(c4ccccn4)CC3)c3ccccc3n2)cc1`, the inhibition is 2%.

As for `O=C(c1ccccc1F)N1CCN(Cc2cccc(Cl)c2)CC1`, the inhibition is 5%.

With `CCc1nnc(NC(=O)CSc2nnc(Cc3ccccc3)n2-c2ccc(OC)cc2)s1`, the inhibition was 7%.

Turning to `CCCCOc1ccc(C(=O)Nc2ccc(N3CCN(C(C)=O)CC3)cc2)cc1`, the inhibition is 0%.

Regarding `CC1CCN(S(=O)(=O)c2ccc(S(=O)(=O)NCC(=O)C(C)(C)C)cc2)CC1`, the inhibition is 2%.

Turning to `CC(C)C(NC(=O)c1ccc(S(=O)(=O)N2CCOCC2)cc1)c1nc2ccccc2[nH]1` (centres undefined), the inhibition was 0%.

For `COCCn1c(SCC(=O)Nc2nnc(C)s2)nnc1-c1ccncc1`, the inhibition is 7%.

For `COc1cc(NC(=O)C(C)Oc2ccccc2)c(C(=O)O)cc1OC` (centres undefined), the inhibition is 0%.

As for `Cc1ccc(-c2cc3nc4c(c(=O)n3[nH]2)CCCC4)cc1`, the inhibition was 6%.

Turning to `CCN(CC)C(=O)C1CCCN(c2ncnc3c2cnn3-c2ccc(Cl)cc2)C1` (centres undefined), the inhibition was 4%.

Regarding `CCOC(=O)c1c(NCc2ccc3c(c2)OCO3)c2ccccc2[nH]c1=O`, the inhibition was 0%.

Turning to `CCCN(C(=O)CSc1nnc(-c2ccoc2C)n1N)C1CCS(=O)(=O)C1` (centres undefined), the inhibition was 0%.

Consider `Nc1nc(Nc2ccc(Cl)cc2Cl)nc(C(F)(F)F)n1`, for which the inhibition was 0%.

For the compound `CCOC(=O)N1CCC(NC(=O)c2cc3c(=O)n(C)c4ccccc4c3n2C)CC1`, the inhibition was 0%.

In the case of `COc1ccc(S(=O)(=O)NCCSCc2ccco2)cc1Cl`, the inhibition is 0%.

Take `CCOc1cc(C2C(C(=O)c3ccccc3)=C(C(=O)OC)Nc3nnnn32)ccc1O` (centres undefined): the inhibition is 0%.

As to `CC1CC(C)CN(CCCNC(=O)c2ccc3c(c2)NC(=O)C(N2CCCCC2)S3)C1` (centres undefined), the inhibition was 0%.

Consider `COc1ccc(NC(=O)CS(=O)CC(=O)Nc2cc(Cl)ccc2OC)cc1` (centres undefined), for which the inhibition is 3%.

In general, inhibition refers to the change of the read-out against control, counted positive when it falls.
